About 14,000 (4.5%) of roughly 310,000 compounds showed an effect of 50% or more. Effects have a minus sign here. The full list was thinned out, with strong results kept by preference.
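Note: peak tail current of the secondary pulse compared with the same well before compound.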

In this assay the target is human ether-à-go-go-related gene (hERG) potassium channel (human, UniProt Q12809). Description: primary screen, population patch clamp on CHO cells stably expressing hERG; higher = less effect of the substance.
Sequence of human ether-à-go-go-related gene (hERG) potassium channel (Q12809 whole entry, looked up): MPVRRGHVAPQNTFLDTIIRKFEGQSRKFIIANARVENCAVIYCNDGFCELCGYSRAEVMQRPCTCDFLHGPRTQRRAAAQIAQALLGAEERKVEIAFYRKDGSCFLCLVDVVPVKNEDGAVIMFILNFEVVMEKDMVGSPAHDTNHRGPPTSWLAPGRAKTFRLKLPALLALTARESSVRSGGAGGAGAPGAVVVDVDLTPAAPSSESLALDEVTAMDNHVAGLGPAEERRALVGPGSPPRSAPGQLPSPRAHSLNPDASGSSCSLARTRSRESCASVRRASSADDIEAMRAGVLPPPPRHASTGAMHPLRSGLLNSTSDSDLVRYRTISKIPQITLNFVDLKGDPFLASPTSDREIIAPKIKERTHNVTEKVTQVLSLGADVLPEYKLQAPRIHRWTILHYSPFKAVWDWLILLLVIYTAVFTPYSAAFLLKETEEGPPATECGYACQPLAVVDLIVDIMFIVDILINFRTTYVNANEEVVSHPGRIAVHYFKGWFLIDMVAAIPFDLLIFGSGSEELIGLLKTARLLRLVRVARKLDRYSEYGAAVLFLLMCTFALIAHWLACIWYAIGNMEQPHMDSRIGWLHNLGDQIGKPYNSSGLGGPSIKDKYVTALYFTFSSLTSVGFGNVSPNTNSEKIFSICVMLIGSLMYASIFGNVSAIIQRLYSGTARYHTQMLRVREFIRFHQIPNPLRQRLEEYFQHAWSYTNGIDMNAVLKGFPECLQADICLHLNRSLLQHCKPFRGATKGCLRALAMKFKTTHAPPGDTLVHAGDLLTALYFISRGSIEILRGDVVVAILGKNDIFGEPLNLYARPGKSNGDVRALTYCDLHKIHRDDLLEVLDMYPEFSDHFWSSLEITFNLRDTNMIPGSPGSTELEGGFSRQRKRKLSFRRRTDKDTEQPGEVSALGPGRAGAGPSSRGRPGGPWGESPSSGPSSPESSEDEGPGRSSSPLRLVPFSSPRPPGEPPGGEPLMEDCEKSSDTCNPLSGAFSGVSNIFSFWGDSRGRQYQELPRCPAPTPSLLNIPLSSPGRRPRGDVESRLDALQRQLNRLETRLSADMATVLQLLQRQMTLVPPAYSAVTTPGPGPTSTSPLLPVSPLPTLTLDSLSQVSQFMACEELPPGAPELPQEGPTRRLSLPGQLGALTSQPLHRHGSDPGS
Turning to `Cc1ccc(N(C)C(=O)n2cnc3ccccc32)cc1`, the “hERG current change (%, negative = inhibition) at 10uM” value stood at -1.52%.

Regarding `COc1ccc(C2=NN(CN3C(=O)C(=O)c4ccccc43)C(c3ccc(OC)cc3)C2)cc1` (stereo not shown), the “hERG current change (%, negative = inhibition) at 10uM” value is reported as 9.84%. Next, `CCN(CCCNC(=O)C1CCN(C(=O)c2cc3sccc3n2C)CC1)Cc1ccccc1`: -38.4%. Next, `Cc1cc([N+](=O)[O-])nn1CC(=O)N/N=C/c1ccccc1F`: -5.15%.

Consider `N#C/C(=C\c1ccc(F)cc1F)S(=O)(=O)c1ccccn1`, for which the “hERG current change (%, negative = inhibition) at 10uM” value was 6.77%. Next, `CCCCCCCNC(=O)C1(CC2CC(c3cccc(Br)c3)=NO2)CCN(C(=O)CCCCCBr)CC1` (stereo not shown): -82.7%. For the molecule `Cc1cc(C(=O)NCCC2=CCCCC2)c(C)o1`, the “hERG current change (%, negative = inhibition) at 10uM” value was 7.75%. The result for `O=C(CCC(=O)c1ccc(F)cc1)OCc1nnc(-c2ccc([N+](=O)[O-])cc2)o1` reads -47%; that for `CC1(c2ccccc2)NC(=S)N2C1NC(=S)N2c1ccccc1` (stereo not shown), 10.2%. Next, `CCNC(=O)/C(=C/c1ccc2c(c1)OCO2)NC(=O)c1ccc(Br)cc1`: -58.3%; `Br.N=c1n(CCN2CCCCC2)c2ccccc2n1CC(=O)c1cccs1`: -25.2%. On to `O=C(Cn1cncn1)N/N=C/c1cccc2ccccc12`, for which the “hERG current change (%, negative = inhibition) at 10uM” value was determined as -4.06%.

For `CC(=O)c1sc(NC(=O)C(C)C)nc1C`, the “hERG current change (%, negative = inhibition) at 10uM” value is -0.878%.

In the case of `CCCOc1ccc(CN(CCO)CCO)cc1C(=O)OC`, the “hERG current change (%, negative = inhibition) at 10uM” value turned out to be 6.82%. Consider `CCOc1ccc(NS(=O)(=O)c2ccc(C(=O)N3CCCCC3)cc2)cc1`, for which the “hERG current change (%, negative = inhibition) at 10uM” value is given as -9.46%.

Regarding `CCOc1cc(CN2CCC(n3nccc3NC(=O)C3CC3)CC2)ccc1O`, the “hERG current change (%, negative = inhibition) at 10uM” value is recorded as -22%. Next, `O=C(NC(CC(=O)N1CCCC(C(F)(F)F)C1)c1ccccc1)c1ccccc1Cl` (stereo not shown): -8.81%; `c1ccc(-c2csc(N3CCN(c4ccccn4)CC3)n2)cc1`: -1.09%. Regarding `O=C(CSc1ccc2c(c1)OCCO2)Nc1ccc(Cl)cn1`, the “hERG current change (%, negative = inhibition) at 10uM” value stood at 24.3%. With `CN(CC(=O)Nc1ccc(Cl)cc1)CC(=O)Nc1cccc2ccccc12`, the “hERG current change (%, negative = inhibition) at 10uM” value was -2.26%. As to `CCCCCCCCC1=NCCc2c1[nH]c1ccccc21.Cl`, the “hERG current change (%, negative = inhibition) at 10uM” value is -79.2%. Next, `CN1CCN(Cc2ccccc2Sc2ccccc2)CC1.O=C(O)/C=C\C(=O)O`: -82%; `Cc1ccn2c(-c3n[nH]c(=S)n3C)c(C)nc2c1`: 19.6%; `CCOC(=O)Nc1cccc(NC(=O)c2cc(OC)cc(OC)c2)c1`: -53.7%.

In the case of `O=C(OCC(=O)N1CCN(c2ccccc2)CC1)c1cc(Br)ccc1Cl`, the “hERG current change (%, negative = inhibition) at 10uM” value was -25.3%. Next, `O=C(NCc1ccccc1)c1ccc2nc(N3CCOCC3)sc2c1`: -5.89%.

In the case of `COc1ccc(NC(=O)C(=O)NCCN2CCN(C(=O)c3ccc(C)cc3)CC2)cc1`, the “hERG current change (%, negative = inhibition) at 10uM” value is -75.4%.

`O=C(CN1C(=O)C2CC=CCC2C1=O)Nc1nnc(C2CC2)s1` (stereo not shown): the “hERG current change (%, negative = inhibition) at 10uM” value turned out to be 6.01%.

In the case of `N#Cc1c(Cl)nc(SCc2ccccc2)nc1-c1ccccc1`, the “hERG current change (%, negative = inhibition) at 10uM” value is 8.45%.

As for `COc1ccc(/C=C(\NC(=O)c2ccccc2)C(=O)NCCN2CCOCC2)cc1`, the “hERG current change (%, negative = inhibition) at 10uM” value is reported as -34.3%. Next, `S=C(Nc1ccc(Oc2ccccc2)cc1)N(CCCN1CCOCC1)Cc1ccccn1`: -70%; `COc1ccc(OC)c(C(C(=O)NC2CCCCC2)N(C(=O)c2snc(C(N)=O)c2N)c2ccccc2OC)c1` (stereo not shown): 14.8%.

As to `COc1ccc(CNC(=O)CCC(=O)N2CCN(C(C)=O)CC2)cc1`, the “hERG current change (%, negative = inhibition) at 10uM” value was found to be 14.3%.

As for `CC(C)Cn1c(N)c(C(=O)COC(=O)CCc2nc3ccccc3s2)c(=O)n(C)c1=O`, the “hERG current change (%, negative = inhibition) at 10uM” value is listed as -69.3%. Next, `O=C(CNC(=O)c1ccc(Br)o1)NNC(=O)c1ccccc1O`: -2.55%; `O=C(CSc1ccc2nnc(-c3ccccc3)n2n1)NCc1ccco1`: -72.2%. Next, `Cc1ccc(NC(=O)CCNS(=O)(=O)c2ccc3[nH]c(=O)oc3c2)cc1C`: 9.43%; `CN(C)C1=NC[C@H](Cc2ccccc2)N1CCCC1CCCC1`: -71.2%; `COc1cc(NC(=O)c2ccccc2)c(OC)cc1NC(=O)CN1C(=O)NC2(CCCCC2C)C1=O` (stereo not shown): -49.8%.

`Cc1ccc2c(c1)[C@@H]1CN(C)CC[C@@H]1N2S(=O)(=O)c1ccc([N+](=O)[O-])cc1.Cl`: the “hERG current change (%, negative = inhibition) at 10uM” value is recorded as -75%. `CC1(C)C(=O)NCCN1C(=O)CC1C(=O)NCCN1CC(c1ccccc1)c1ccccc1` (stereo not shown): the “hERG current change (%, negative = inhibition) at 10uM” value is listed as 12%.

Turning to `CC(C)(C)C(=O)N1CCN(c2ccc([N+](=O)[O-])cc2-n2cccc2)CC1`, the “hERG current change (%, negative = inhibition) at 10uM” value is -26.3%. The result for `CCN1CCN(c2ccc(S(=O)(=O)N3CCCCC3)cc2NC(=O)/C=C/c2cccc(OC)c2OC)CC1` reads -18.9%. On to `CC(C)(O)C#Cc1ccc(CN2CCC(n3nccc3NC(=O)C3CC3)CC2)cc1`, for which the “hERG current change (%, negative = inhibition) at 10uM” value was -19%. In the case of `CC(c1c(O)c2ccccc2[nH]c1=O)C1(C)CCC(O)C(C)(C)O1` (stereo not shown), the “hERG current change (%, negative = inhibition) at 10uM” value is reported as -2.48%.

For `Cc1c(C#N)c(NC(=O)CCl)n(Cc2ccccc2)c1C`, the “hERG current change (%, negative = inhibition) at 10uM” value was 31.1%. On to `COc1cc2cccc(OC)c(=O)c2c(O)c1OC`, for which the “hERG current change (%, negative = inhibition) at 10uM” value is -1.84%. Next, `COC(=O)c1ccc(NC(=O)c2ccc3nc(C)sc3c2)cc1`: 15.8%; `CCOc1ccccc1CN1CCN(Cc2nc3c(s2)CCCC3)CC1CCO` (stereo not shown): -67.9%; `O=C(NCc1ccc(OC(F)(F)F)cc1)c1cc(-c2ccccc2)nn1CC1CC(c2cccnc2)=NO1` (stereo not shown): -57.4%.

In the case of `CCOC(=O)N1CCN(CC(=O)Nc2ccc(F)c(F)c2F)CC1`, the “hERG current change (%, negative = inhibition) at 10uM” value turned out to be 7.7%. `CCc1c(C)sc(NC(=O)CN2CCN(C(=O)c3ccco3)CC2)c1C(=O)OC`: the “hERG current change (%, negative = inhibition) at 10uM” value worked out at -39.7%. Next, `OC(COc1ccc2ccccc2c1Cl)CN1CCOCC1` (stereo not shown): -24.5%.

On to `Cc1cc(C)c(NC(=S)N(CCN2CCCCC2)Cc2ccco2)c(C)c1`, for which the “hERG current change (%, negative = inhibition) at 10uM” value was found to be -37.9%. In the case of `c1ccc2oc(-c3[nH]ncc3CN3CCC(N4CCSCC4)CC3)cc2c1`, the “hERG current change (%, negative = inhibition) at 10uM” value was -61.9%. Next, `CCOC(=O)c1c(C)n(C)c2ccc(OCC(N)=O)cc12`: 7.9%; `COc1ccc(C(=O)NC2CC2)cc1OC1CCN(Cc2ccccc2O)CC1`: -102%. As for `Cc1ccc(S(=O)(=O)N2CCCCC2C(=O)O)cc1` (stereo not shown), the “hERG current change (%, negative = inhibition) at 10uM” value is reported as 6.47%. The result for `CC1(C)CC(=O)c2cc(C(=O)NC3CCSC3=O)c(=O)n(-c3ccccc3)c2C1` (stereo not shown) reads -0.214%.

For the molecule `Cc1cc(C)cc(NC(=O)CSc2nnc(-c3cc(C)[nH]n3)n2N)c1`, the “hERG current change (%, negative = inhibition) at 10uM” value worked out at 12.5%. The result for `Cc1sc2ncnc(NC3CCN(Cc4ccccc4)CC3)c2c1C` reads -79.6%.

For `COc1ccc(/C=C/C(=O)NC(=S)Nc2ccc(N3CCN(C(C)=O)CC3)cc2)cc1`, the “hERG current change (%, negative = inhibition) at 10uM” value was determined as 12.2%. The result for `Cc1cc(=O)oc2cc(OCC(=O)NCCCN3CCCC3=O)ccc12` reads 29.5%. The result for `COc1ccc(Nc2nc(C)cc(C)n2)cc1Cl.Cl` reads 0.588%; that for `CCN(c1ccccc1)S(=O)(=O)c1cccc(C(=O)NCC(c2ccco2)N2CCCC2)c1` (stereo not shown), -59.3%; that for `Cc1nnc(SCCn2c(N3CCCC(C)C3)nc3c2c(=O)n(C)c(=O)n3C)s1` (stereo not shown), -5.21%. The result for `Cc1cccn2c(=O)c(C=O)c(N3CCN(c4ccc(F)cc4)CC3)nc12` reads -22.1%. Consider `COc1ccccc1CC(NC(C)=O)C(=O)NC1CCN(C(=O)Nc2ccc(F)cc2)CC1` (stereo not shown), for which the “hERG current change (%, negative = inhibition) at 10uM” value is reported as -1.82%. The result for `Cc1ccc(Cn2cccc(NC(=O)NCc3ccccc3)c2=O)cc1` reads -6.27%. The result for `CC(C)C(C(=O)NC1CCCCC1)N(CC1CCCO1)C(=O)CNS(=O)(=O)c1ccc(F)cc1` (stereo not shown) reads -7.17%.

Turning to `CCOC(=O)c1c(NC(=O)CNC2CCCCC2)sc(C)c1C`, the “hERG current change (%, negative = inhibition) at 10uM” value is 10.3%. Next, `CCOC(=O)C1CCN(S(=O)(=O)c2ccc(OC)c(Cl)c2)CC1`: 9.79%. Next, `CS(=O)(=O)N(CC(=O)NCc1cccnc1)Cc1ccc(Cl)cc1`: -30.1%; `COc1cccc2cc(C(=O)NCc3ccccc3Br)c(=O)oc12`: 19%; `CCCC1=[N+](CC(C)=O)CCn2c(C)ccc21.[Br-]`: 20.1%. Next, `CC(C)c1ccc(OCc2nc(-c3ccccn3)no2)c(Br)c1`: -10.6%. As for `COc1ccccc1CNC(=O)COC(=O)c1nc(Cl)ccc1Cl`, the “hERG current change (%, negative = inhibition) at 10uM” value was determined as -2.78%.

Regarding `COCCN(CC(=O)NC1CCCCC1)C(=O)CCCC(=O)Nc1ccccn1`, the “hERG current change (%, negative = inhibition) at 10uM” value is 10%. Consider `CCN(CC)CCNc1cc(C)c(C#N)c2nc3ccccc3n12`, for which the “hERG current change (%, negative = inhibition) at 10uM” value was -20.6%. The result for `Cc1cccc(-c2cc3nc(C)cc(NCCCn4ccnc4)n3n2)c1` reads -59.3%; that for `COc1ccc(C2Nc3ccccc3C(=O)N2NS(=O)(=O)c2ccccc2)cc1OC` (stereo not shown), 13.5%; that for `O=C(Nc1cccc(Cl)c1)OCc1cncs1`, -2.42%. In the case of `Cl.O=C(CCN1CCN(CCO)CC1)Nc1ccc(C2CCCC2)cc1`, the “hERG current change (%, negative = inhibition) at 10uM” value is given as -43%. The result for `CC(=O)Nc1sc2c(c1C(c1ccccn1)N1CCN(C)CC1)CCCC2` (stereo not shown) reads -12.9%; that for `NC(=O)COc1ccc(C23CC4CC(CC(C4)C2)C3)cc1`, 7.2%.

(Values after paper PMC4336329 (PLoS ONE, 2015).)
